Assay results as given in PubChem BioAssay (NCATS).
Inconclusive results are not listed. The source made the active and inactive calls. Unless noted, calls follow the shape of the dose curve; as a rule, active = well fitted curve in the direction sought with a large enough effect; inconclusive = small, poorly fitted or top-dose-only effect, or another doubt; inactive = no such curve, though single readings can be large; an effect the other way counts as inactive or inconclusive.

Key:
[1] = AP1 Signaling Pathway (AID 357; active = well fitted curve in either direction with a large enough effect, not every such curve was filed as active;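 also: ME-180 reporter cells stimulated with EGF at its EC50 level; % is scaled to controls: 0 for no effect and ±100 for the full control effect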)
Outline: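 Titration-series screen for positive or negative modulators of EC50 EGF-induced signaling in ME-180 cells carrying an AP-1-driven beta-lactamase reporter. After 5 hours at 37 degrees Celsius, CCF4 460nm/530nm emission ratio gave %Activity; AC50 values derived.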

[2] = NFAT Signaling Pathway (AID 444; active = well fitted curve in either direction with a large enough effect, not every such curve was filed as active;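 also: carbachol stimulus at about its EC50 of 1 µM final; % is scaled to controls: 0 for no effect and ±100 for the full control effect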); conditions: Jurkat NFAT-bla M1, carbachol, beta-lactamase ratio, 5 h; at 38 µM (top of the series)
Outline: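 Jurkat cells carrying an NFAT-driven β-lactamase reporter and co-transfected muscarinic M1 receptor were treated with compound plus carbachol (1 uM final, an EC50 level) for 5 h at 37 °C. CCF4 loading followed for 1 h at RT; 460/530 nm ratio gave %activity.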

[3] = biological target: Glucocorticoid receptor (Homo sapiens) (UniProt P04150); assay: GR-GFP Redistribution (AID 450;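 active = compounds whose dose series gives a full or clear partial fitted curve of increased nuclear translocation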; also: potency is read from the fitted curve at half-maximal effect); conditions: U2OS GR-GFP nuclear translocation, laser cytometry, 2 h
[4] = biological target: Mitogen-activated protein kinase 10 (Mus musculus) (UniProt Q61831); assay: JNK3 AlphaScreen Assay (AID 530; active = well fitted curve in either direction with a large enough effect, not every such curve was filed as active;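 also: kinase came from lysate of stimulated human HepG2 cells; signal reports phosphorylation of biotinylated GST-cJun 1-79 at Ser73 with 10 µM ATP; % is scaled to controls: 0 for no effect and ±100 for the full control effect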)
Outline: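 Biotinylated GST-cJun(1-79) served as substrate for JNK3 in HepG2 lysates stimulated with IL-1beta and TNF-alpha. ATP was 10 uM final, pH 7.6. Ser73 phosphorylation was quantified by AlphaScreen (680 nm excitation).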

[5] = biological target: 3',5'-cyclic-AMP phosphodiesterase 4B (Homo sapiens) (UniProt Q07343); assay: qHTS Assay for Inhibitors of PDE-IV (AID 607; active = well fitted activation curve with a large enough effect in the main read-out, with a control signal flat, not every such curve was filed as active; also: % of control where 0% means no effect)
Outline: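 The readout is membrane depolarisation from a cAMP-sensing CNG channel, detected with a potential dye at ex 535/em 590. Cells were HEK293-derived (endogenous PDE-IV) at 1000 cells/well, titrated up to 22.9 uM final.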

[6] = biological target: Muscarinic acetylcholine receptor M1 (Rattus norvegicus) (UniProt P08482); assay: qHTS Assay for Antagonists of Acetylcholine Muscarinic M1 Receptor: Kinetic Measurement of Intracellular Calcium Response (AID 943);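 also: Fluo-4 calcium signal as peak divided by basal fluorescence over 4 min; nearly all actives have a fitted effect of over 75% in size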
Outline: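 Read-out: peak over basal Fluo-4 fluorescence, kinetic at 1 Hz for 4 min after EC80 carbachol (100 nM final). Rat M1-CHO cells, dye loaded 1 h at 37C, compound added 10 min before agonist.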

[7] = biological target: Muscarinic acetylcholine receptor M1 (Rattus norvegicus) (UniProt P08482); assay: qHTS Assay for Antagonists of Acetylcholine Muscarinic M1 Receptor: Measurement of IP-One Response (AID 944); also: nearly all actives have a fitted effect of over 75% in size
Outline: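 Read-out: HTRF competition between d2-IP1 and Eu-cryptate anti-IP1 antibody, emission 620 and 665 nm. Stimulus was carbachol, EC80 (200 nM), for 30 min in M1-CHO cells (rat receptor), after 10 min compound pre-treatment.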

[8] = biological target: Pyruvate kinase (Leishmania mexicana) (UniProt Q27686); assay: qHTS Validation Assay for Inhibitors of Leishmania Mexicana Pyruvate Kinase (AID 945);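 also: 0% = DMSO only neutral control wells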
Outline: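 Eight-point qHTS titrations; enzyme 0.2 nM LmPYK (E451W mutant); substrates 0.5 mM PEP, 0.1 mM ADP; 7 mM MgCl2; 1 h room temperature; PKLight luminescence normalized to neutral control.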

[9] = biological target: Pyruvate kinase PKM (Homo sapiens) (UniProt P14618); assay: qHTS Assay for Activators of Human Muscle Pyruvate Kinase (AID 954; active = well fitted curve in the direction sought with a large enough effect, not every such curve was filed as active;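 also: 0% = uninhibited enzyme and -100% = no enzyme or full thiadiazolimine inhibition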)
Outline: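 PKM2, human, >95% pure, 0.1 nM; PEP 0.5 mM (Km), ADP 0.1 mM; 50 mM imidazole pH 7.2, 50 mM KCl, 0.01% Tween 20, 0.05% BSA; 1 h RT; luciferase luminescence readout.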

[10] = biological target: Alpha-galactosidase (Coffea arabica) (UniProt Q42656); assay: Counterscreen for Glucocerebrosidase Inhibitors: qHTS Assay for Coffee Bean alpha-Galactosidase at pH 4.5 (AID 957);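 also: plate controls were enzyme alone for no effect and no enzyme for full effect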
Outline: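 Fluorogenic read-out: 4-methylumbelliferone at Ex 365/Em 440 nm after NaOH/glycine stop (pH 10). Enzyme 2 nM, 4-MU-alpha-galactoside 80 uM, citrate buffer pH 4.5, 20 min RT; normalized to no-enzyme and enzyme controls.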

[11] = biological target: Alpha-galactosidase A (Homo sapiens) (UniProt P06280); assay: Counterscreen for Glucocerebrosidase Inhibitors: qHTS Assay for Human alpha-Galactosidase at pH 4.5 (AID 992); also: 0% is about no effect
Outline: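 Fluorogenic 4-MU alpha-D-galactoside (80 uM) hydrolysis, 2 nM enzyme, pH 4.5 citrate buffer + 0.005% Tween-20; 20 min RT; NaOH/glycine pH 10 stop; Ex365/Em440. Compounds titrated 0.7 nM–77 uM; Hill-equation AC50.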

[12] = biological target: alpha-glucosidase (Oryza sativa, rice) (UniProt Q653V4); assay: Counterscreen for Glucocerebrosidase Inhibitors: qHTS Assay for Rice alpha-Glucosidase at pH 5.0 (AID 997);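 also: 0% = full activity with enzyme and -100% = basal without enzyme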
Outline: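 Endpoint fluorogenic assay at pH 5.0: compounds (0.7 nM to 77 uM) titrated against 4 nM rice enzyme and 400 uM 4-MU-alpha-glucoside for 20 min at room temperature; NaOH/glycine stop, read ex 365/em 440 nm, Hill-fitted AC50.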

[13] = biological target: Alpha-galactosidase (Coffea arabica) (UniProt Q42656); assay: Counterscreen for Glucocerebrosidase Inhibitors: qHTS Assay for Coffee Bean alpha-Galactosidase at pH 5.9 (AID 998);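 also: plate controls were uninhibited enzyme for no effect and no-enzyme basal signal for full effect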
Outline: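 In 50 mM citric acid pH 5.9 with 0.005% Tween-20, coffee bean enzyme hydrolyses 80 uM 4-MU alpha-D-galactopyranoside over 20 min at RT. Activity is normalized to controls; AC50 comes from Hill-modelled concentration-response data.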

[14] = biological target: Ubiquitin carboxyl-terminal hydrolase 1 (Homo sapiens) (UniProt O94782); assay: Inhibitors of USP1/UAF1: Pilot qHTS (AID 504865);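 also: rhodamine fluorescence freed from ubiquitin-rhodamine substrate followed over time; top concentration of the series differs between compounds; % is scaled to controls: 0 for no effect and ±100 for the full control effect; nearly all actives have a fitted effect of over 35% in size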
Outline: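 1nM USP1/UAF1 + cpd, 15 min RT; start w/ Ub-Rho 150nM final; kinetic FL 480/540 nm, 6 reads q60 s. Buffer 50mM HEPES pH 7.8, 0.5mM EDTA, 1mM TCEP, 0.01% Tween-20, 0.1 mg/ml BSA.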

[15] = biological target: DNA dC->dU-editing enzyme APOBEC-3G (Homo sapiens) (UniProt Q9HC16); assay: qHTS for inhibitors of Vif-A3G interactions: Validation (AID 588379); also: 0% is about no effect
Outline: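 Yellow fluorescence (Ex 488, Em 500-530) of Vif-coexpressing HeLa A3G-eYFP cells, scanned by Acumen cytometer, reports blocked A3G degradation. Cells plated at 700/well overnight at 37 deg C before compound addition, then a further overnight compound incubation at 37 deg C.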

[16] = Primary qHTS for small molecule stabilizers of the endoplasmic reticulum resident proteome: Secreted ER Calcium Modulated Protein (SERCaMP) assay (AID 1508630); also: % is scaled to controls: 0 for no effect and ±100 for the full control effect
Outline: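 The SH-SY5Y reporter protocol was run at 3 concentrations up to 38.3 uM (primary) or 11 concentrations (follow-up): 16 h compound, 100 nM thapsigargin for 4 h, then extracellular luciferase luminescence.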

[17] = qHTS for Inhibitors of Plasmodium falciparum (DD2) proliferation (AID 504314);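 also: parasite DNA measured by SYBR Green fluorescence after red cell lysis; plate controls were DMSO vehicle for no effect and artemisinin wells for full effect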
Outline: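 SYBR Green DNA-fluorescence growth assay: infected RBCs at 0.3% parasitemia, 2.5% hematocrit, 72 h compound exposure, 37C, 5% CO2; overnight lysis with dye at RT; normalized to 0.29 uM artemisinin and vehicle.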

[18] = qHTS for Inhibitors of Plasmodium falciparum (GB4) proliferation (AID 504315);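 also: 0% = DMSO vehicle and -100% = 0.29 µM artemisinin control; nearly all actives have a fitted effect of over 50% in size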
Outline: (§1)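 Parasite growth measured as SYBR Green DNA fluorescence (ex 485, em 535 nm) after overnight lysis following 72 h culture at 37 °C, 0.3% parasitemia, 2.5% hematocrit. Values normalized against DMSO and 0.29 uM artemisinin controls, with plate-stack correction.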

[19] = qHTS for Inhibitors of Plasmodium falciparum (CP250) proliferation (AID 504320);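 also: plate controls were DMSO vehicle for no effect and 0.29 µM artemisinin control for full effect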
Outline: as §1

[20] = biological target: Cytochrome P450 3A4 (Homo sapiens) (UniProt P08684); assay: qHTS Assay for Inhibitors and Substrates of Cytochrome P450 3A4 (AID 884); also: % is scaled to controls: 0 for no effect and ±100 for the full control effect; nearly all actives have a fitted effect of over 50% in size
Outline: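 Luminescent readout of luciferin produced by CYP3A4 (20 nM) dealkylation of Luciferin-PPXE, 25 uM (its KM). NADPH-driven reaction ran 60 min at RT after 10 min compound preincubation; data scaled to 57 uM ketoconazole as 100% inhibition.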

[21] = Confirmation and Secondary Assay for Modulators of Hemoglobin Beta Chain Splicing at IVS2 654 locus (AID 910);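 also: per-well total GFP intensity by laser scanning cytometry after 2-day treatment; % of control where 0% means no effect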
Outline: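 HeLa cells stably carrying EGFP interrupted by mutant beta-globin IVS2-654 intron (CMV-driven) were treated with compound for 2 days at 37C; corrected splicing was scored as total peak GFP intensity per well (488 nm excitation, 500-520 nm emission).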

[22] = Confirmation and Secondary Assay for Modulators of Hemoglobin Beta Chain Splicing at IVS2 705 locus (AID 930);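 also: HeLa cells stably expressing the EGFP-705 splicing reporter; GFP fluorescence per well restored by corrected splicing of the IVS2-705 intron in EGFP; % of control where 0% means no effect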
Outline: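 HeLa IVS2-705 EGFP reporter cells, 500/well, compound 2 d at 37C; correct splicing yields fluorescent EGFP. Control: 500 nM antisense PNA. Read-out: total peak GFP intensity.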

[23] = qHTS Assay for Lipid Storage Modulators (AID 1519; calls by dose curve); conditions: Drosophila S3 cells, BODIPY lipid droplet/cell ratio, laser cytometry, cells loaded with oleic acid; for activity change, negative = inhibition: at 57.5 µM (top of the series)
Outline: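 Cells seeded at 5,000 per well were treated with compounds over a concentration series and loaded with oleic acid (400 uM, as added). Lipid droplet fluorescence (488 nm excitation, 500-530 nm channel) was read by laser-scanning cytometry and normalized to 20 uM Triacsin C.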

[24] = biological target: Cytochrome P450 1A2 (Homo sapiens) (UniProt P05177); assay: p450-cyp1a2 (AID 410; calls by dose curve; also: potency is read from the fitted curve at half-maximal effect)
Outline: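 20nM CYP1A2, 100uM Luciferin-ME (=Km), 100mM KPO4; cpd 10 min RT; +NADPH regen, 60 min RT; stop/detect 20 min; luminescence. Normalized to furafylline 57 uM = full inhibition.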

[25] = biological target: Cytochrome P450 3A4 (Homo sapiens) (UniProt P08684); assay: qHTS Assay for Activators of Cytochrome P450 3A4 (AID 885); also: nearly all actives have a fitted effect of over 65% in size
Outline: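 Activators are scored by enhanced luminescence from CYP3A4 conversion of luciferin-PPXE (25uM, equal to KM) to luciferin, after 60 min at RT with an NADPH-regenerating system.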

[26] = measured here: cell count channel max response
[27] = measured here: lipid channel max response

Ubiquitin carboxyl-terminal hydrolase 1 (Homo sapiens), sequence (O94782 whole entry, looked up): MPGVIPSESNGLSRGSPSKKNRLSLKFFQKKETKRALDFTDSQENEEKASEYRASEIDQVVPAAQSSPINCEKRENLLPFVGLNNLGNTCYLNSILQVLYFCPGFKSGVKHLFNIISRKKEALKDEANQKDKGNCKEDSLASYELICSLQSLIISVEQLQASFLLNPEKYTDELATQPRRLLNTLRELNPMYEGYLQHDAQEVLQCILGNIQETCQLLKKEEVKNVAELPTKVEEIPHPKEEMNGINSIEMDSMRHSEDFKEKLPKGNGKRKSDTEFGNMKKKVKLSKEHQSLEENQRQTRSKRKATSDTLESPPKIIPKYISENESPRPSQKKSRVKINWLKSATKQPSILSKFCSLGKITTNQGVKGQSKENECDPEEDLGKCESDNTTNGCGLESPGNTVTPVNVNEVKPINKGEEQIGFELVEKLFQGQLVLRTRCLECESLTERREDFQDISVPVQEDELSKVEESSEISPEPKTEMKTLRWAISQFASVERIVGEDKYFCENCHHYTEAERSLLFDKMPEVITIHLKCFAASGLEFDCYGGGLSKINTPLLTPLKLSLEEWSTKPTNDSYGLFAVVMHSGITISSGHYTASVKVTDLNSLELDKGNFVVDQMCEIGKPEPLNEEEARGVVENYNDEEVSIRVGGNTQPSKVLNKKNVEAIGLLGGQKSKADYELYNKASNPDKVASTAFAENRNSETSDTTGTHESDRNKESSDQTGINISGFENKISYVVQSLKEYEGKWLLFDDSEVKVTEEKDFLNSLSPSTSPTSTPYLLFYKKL
Glucocorticoid receptor (Homo sapiens), sequence (P04150 whole entry, looked up): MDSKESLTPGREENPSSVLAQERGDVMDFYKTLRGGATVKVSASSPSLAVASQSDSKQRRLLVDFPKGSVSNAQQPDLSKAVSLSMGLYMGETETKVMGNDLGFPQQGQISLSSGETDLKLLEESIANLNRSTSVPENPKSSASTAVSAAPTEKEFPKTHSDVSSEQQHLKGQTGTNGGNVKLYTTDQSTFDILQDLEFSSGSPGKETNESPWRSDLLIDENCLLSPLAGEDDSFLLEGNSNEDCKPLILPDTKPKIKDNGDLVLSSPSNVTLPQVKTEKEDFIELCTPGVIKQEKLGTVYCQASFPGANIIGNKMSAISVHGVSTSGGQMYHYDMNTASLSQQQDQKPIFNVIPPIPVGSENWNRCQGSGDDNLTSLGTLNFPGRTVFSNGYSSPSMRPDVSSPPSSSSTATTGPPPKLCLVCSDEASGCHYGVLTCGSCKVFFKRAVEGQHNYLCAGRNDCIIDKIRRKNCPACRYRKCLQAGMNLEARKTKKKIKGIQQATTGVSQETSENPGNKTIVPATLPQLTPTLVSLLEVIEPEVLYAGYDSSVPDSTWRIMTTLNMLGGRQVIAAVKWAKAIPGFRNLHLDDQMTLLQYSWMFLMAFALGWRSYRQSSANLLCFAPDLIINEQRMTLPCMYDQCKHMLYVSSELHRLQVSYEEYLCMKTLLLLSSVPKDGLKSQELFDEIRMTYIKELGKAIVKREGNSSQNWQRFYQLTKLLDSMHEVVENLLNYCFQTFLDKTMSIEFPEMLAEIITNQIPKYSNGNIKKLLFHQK
DNA dC->dU-editing enzyme APOBEC-3G (Homo sapiens), sequence (Q9HC16 whole entry, looked up): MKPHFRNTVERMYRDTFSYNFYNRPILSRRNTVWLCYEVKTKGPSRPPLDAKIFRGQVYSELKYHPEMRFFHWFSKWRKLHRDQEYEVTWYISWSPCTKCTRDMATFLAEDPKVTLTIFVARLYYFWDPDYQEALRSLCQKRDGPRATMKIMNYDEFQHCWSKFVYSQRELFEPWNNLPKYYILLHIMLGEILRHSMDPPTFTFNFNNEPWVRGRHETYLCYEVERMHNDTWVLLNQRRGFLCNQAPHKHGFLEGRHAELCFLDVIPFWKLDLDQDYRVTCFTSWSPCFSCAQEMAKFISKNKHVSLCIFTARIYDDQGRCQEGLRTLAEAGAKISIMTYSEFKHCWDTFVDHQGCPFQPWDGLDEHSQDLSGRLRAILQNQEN
Cytochrome P450 3A4 (Homo sapiens), sequence (P08684 whole entry, looked up): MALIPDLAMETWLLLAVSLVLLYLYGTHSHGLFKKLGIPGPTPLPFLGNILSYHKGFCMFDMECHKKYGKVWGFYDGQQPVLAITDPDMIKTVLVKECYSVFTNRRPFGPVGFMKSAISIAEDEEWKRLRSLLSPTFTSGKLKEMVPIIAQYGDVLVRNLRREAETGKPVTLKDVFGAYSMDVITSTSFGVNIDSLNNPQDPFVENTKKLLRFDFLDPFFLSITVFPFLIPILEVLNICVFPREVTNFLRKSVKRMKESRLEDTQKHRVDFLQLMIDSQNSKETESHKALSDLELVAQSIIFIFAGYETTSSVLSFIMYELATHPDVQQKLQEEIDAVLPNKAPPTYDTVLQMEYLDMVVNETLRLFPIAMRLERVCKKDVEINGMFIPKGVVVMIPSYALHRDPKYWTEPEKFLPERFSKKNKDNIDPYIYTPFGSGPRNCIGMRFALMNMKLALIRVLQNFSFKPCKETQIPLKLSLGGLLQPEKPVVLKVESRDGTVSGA
Muscarinic acetylcholine receptor M1 (Rattus norvegicus), sequence (P08482 whole entry, looked up): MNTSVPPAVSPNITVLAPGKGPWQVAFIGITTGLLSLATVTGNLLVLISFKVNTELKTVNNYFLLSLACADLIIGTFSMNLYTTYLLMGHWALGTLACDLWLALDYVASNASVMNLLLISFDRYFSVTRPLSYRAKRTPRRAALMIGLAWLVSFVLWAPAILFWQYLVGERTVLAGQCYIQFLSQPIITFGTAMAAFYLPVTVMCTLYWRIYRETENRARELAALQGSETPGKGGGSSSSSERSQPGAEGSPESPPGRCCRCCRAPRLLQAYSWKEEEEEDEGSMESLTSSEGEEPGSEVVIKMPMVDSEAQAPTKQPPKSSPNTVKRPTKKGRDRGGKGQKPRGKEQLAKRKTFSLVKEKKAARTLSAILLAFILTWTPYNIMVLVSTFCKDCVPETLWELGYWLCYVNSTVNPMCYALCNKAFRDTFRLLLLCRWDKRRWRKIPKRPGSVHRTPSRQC
Alpha-galactosidase (Coffea arabica), sequence (Q42656 whole entry, looked up): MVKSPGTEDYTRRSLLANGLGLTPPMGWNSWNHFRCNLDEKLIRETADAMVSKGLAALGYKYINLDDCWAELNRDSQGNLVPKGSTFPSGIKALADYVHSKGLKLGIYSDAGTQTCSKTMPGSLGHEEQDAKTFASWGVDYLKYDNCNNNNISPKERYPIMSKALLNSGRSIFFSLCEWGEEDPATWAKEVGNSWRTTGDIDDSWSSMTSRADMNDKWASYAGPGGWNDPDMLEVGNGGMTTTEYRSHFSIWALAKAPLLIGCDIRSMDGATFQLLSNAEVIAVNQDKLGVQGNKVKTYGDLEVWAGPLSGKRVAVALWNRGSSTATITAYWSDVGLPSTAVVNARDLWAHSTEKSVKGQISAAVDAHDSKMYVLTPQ
Cytochrome P450 1A2 (Homo sapiens), sequence (P05177 whole entry, looked up): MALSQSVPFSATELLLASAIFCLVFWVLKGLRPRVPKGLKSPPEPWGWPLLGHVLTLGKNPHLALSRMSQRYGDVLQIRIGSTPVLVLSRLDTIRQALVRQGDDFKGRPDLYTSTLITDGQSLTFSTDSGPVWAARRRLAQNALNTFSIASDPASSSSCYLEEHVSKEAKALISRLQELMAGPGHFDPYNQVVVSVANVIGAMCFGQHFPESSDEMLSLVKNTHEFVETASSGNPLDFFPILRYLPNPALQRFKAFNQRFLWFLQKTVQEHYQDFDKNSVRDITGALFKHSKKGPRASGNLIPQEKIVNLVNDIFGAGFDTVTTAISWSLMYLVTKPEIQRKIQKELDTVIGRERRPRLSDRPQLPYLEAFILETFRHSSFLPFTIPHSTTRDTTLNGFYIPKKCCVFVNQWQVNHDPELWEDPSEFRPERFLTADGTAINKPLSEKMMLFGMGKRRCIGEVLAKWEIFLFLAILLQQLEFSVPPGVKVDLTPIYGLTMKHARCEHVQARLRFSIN
Alpha-galactosidase A (Homo sapiens), sequence (P06280 whole entry, looked up): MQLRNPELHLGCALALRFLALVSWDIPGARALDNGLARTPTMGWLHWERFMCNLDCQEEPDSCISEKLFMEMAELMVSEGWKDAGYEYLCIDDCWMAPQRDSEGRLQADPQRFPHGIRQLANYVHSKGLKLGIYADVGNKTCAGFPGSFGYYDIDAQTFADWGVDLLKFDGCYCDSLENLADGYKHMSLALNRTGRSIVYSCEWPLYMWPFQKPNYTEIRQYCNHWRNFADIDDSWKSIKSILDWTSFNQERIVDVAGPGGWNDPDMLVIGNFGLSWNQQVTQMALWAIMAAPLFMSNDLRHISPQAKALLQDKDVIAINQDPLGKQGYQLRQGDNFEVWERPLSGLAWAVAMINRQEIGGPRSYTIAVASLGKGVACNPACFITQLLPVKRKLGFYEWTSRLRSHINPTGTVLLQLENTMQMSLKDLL
Pyruvate kinase PKM (Homo sapiens), sequence (P14618 whole entry, looked up): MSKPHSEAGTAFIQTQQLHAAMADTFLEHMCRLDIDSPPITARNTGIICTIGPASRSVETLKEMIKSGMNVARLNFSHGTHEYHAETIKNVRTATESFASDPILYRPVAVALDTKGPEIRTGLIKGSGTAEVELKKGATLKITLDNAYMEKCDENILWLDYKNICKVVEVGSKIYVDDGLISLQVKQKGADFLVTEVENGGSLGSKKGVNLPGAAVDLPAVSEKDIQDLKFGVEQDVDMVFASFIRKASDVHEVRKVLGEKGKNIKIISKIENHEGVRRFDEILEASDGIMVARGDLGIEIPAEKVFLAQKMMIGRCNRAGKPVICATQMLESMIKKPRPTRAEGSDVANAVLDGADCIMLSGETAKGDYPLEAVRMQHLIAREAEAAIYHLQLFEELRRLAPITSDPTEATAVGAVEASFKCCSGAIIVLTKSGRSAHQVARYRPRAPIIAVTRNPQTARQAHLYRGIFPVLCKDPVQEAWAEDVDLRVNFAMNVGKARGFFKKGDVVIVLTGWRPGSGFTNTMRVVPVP

C[C@H](N)Cc1cnc[nH]1
inactive: outcome [1] | activity change, negative = inhibition [2] 4.34% | Potency [3] > 46 µM | outcome [4] | Potency [5] | Potency [6] | Potency [7] | outcome [8] | outcome [9] | outcome [10] | outcome [11] | outcome [12] | outcome [13] | Potency [14] | Potency [15] | Potency [16]

CC(=O)[C@]12C[C@]3(C)CCCN(C(=O)N[C@@H]1c1ccccc1)C32 (stereo partly drawn)
inactive: outcome [17] | outcome [18] | outcome [19]

CCOC(=O)[C@]12C[C@@H]3CCN(C(=O)N(C(C)=O)[C@@H]1c1ccccc1)[C@@H]32
inactive: outcome [17] | outcome [18] | outcome [19]

c1cncc(C2CCCCN2)c1 (stereo not drawn)
15%: max response [23, 26]
inactive: Potency [20] | Potency [21] | outcome [22] | activity change, negative = inhibition [23] 4.14% | Potency [14] | Potency [16]
20.8%: max response [23, 27]

COC(=O)[C@@]1(C=C2c3ccc(F)cc3[C@@H](OC)[C@@H]2C)[C@@H]2c3ccccc3O[C@@H]21
inactive: outcome [18]

CCOC(=O)[C@]12C[C@@H]3OCCN(C(=O)N[C@@H]1c1ccccc1)[C@@H]32
inactive: outcome [17] | outcome [18] | outcome [19]

COC(=O)[C@]12C[C@@H]3CCN(C(=O)N[C@@H]1c1ccccc1)[C@@]32C
inactive: outcome [17] | outcome [18] | outcome [19]

CC(=O)[C@@]12C3[C@@H](CCN3C(=O)N[C@H]1c1ccccc1)[C@H]2c1ccccc1 (stereo partly drawn)
inactive: outcome [17] | outcome [19]

C=C1[C@@H]2CCN3C(=O)N[C@@H](c4ccccc4)[C@@]1(C(=O)OCC)C23 (stereo partly drawn)
inactive: outcome [17] | outcome [18] | outcome [19]

C=C(C)[C@H]1C2C(=O)O[C@H]1[C@H]1OC(=O)[C@@]34O[C@@H]3C[C@]2(O)[C@@]14C
inactive: activity change, negative = inhibition [23] 2.82% | Potency [14] | Potency [15] | Potency [16]
11%: max response [23, 27]
7.99%: max response [23, 26]

COC(=O)C1c2c(n(C)c3ccccc23)[C@H]2[C@@H](C)[C@H](OC)c3ccccc3[C@@H]12 (stereo partly drawn)
inactive: outcome [19]

Clc1ccc(C2=CCC[C@H]3CC[C@@H]2N3)cn1
active: Potency [24] 15.8 µM
inactive: Potency [3] > 46 µM | outcome [4] | Potency [25] | Potency [14] | Potency [15] | Potency [16]

CC(=O)[C@]12[C@H](c3ccccc3)[C@@H]3CCN(C(=O)N[C@H]1c1ccccc1)[C@@]32C
inactive: outcome [17] | outcome [18] | outcome [19]

COC(=O)[C@@]1(C=C[C@@H](C)[C@H](OC)c2ccccc2Br)[C@@H]2Oc3ccccc3[C@@H]21
inactive: outcome [17] | outcome [18] | outcome [19]

CCOC(=O)[C@@]12[C@@H]3[C@@H](CCN3C(=O)N[C@H]1c1ccccc1)C2(C)C
inactive: outcome [17] | outcome [19]

COC(=O)C1=C2CCCO[C@H]2[C@@H]2[C@@H](C)[C@H](OC)c3ccccc3[C@@H]12
inactive: outcome [17] | outcome [18] | outcome [19]

CCOC(=O)[C@]12C[C@]3(C)CCN(C(=O)N[C@@H]1c1ccccc1)[C@@H]32
inactive: outcome [17] | outcome [18] | outcome [19]

COC(=O)C1=C2CCO[C@@H]2[C@H]2[C@@H](C)[C@H](OC)c3ccccc3[C@H]12
inactive: outcome [17] | outcome [18] | outcome [19]
